# Assay results taken from PubChem BioAssay (EPA / NIEHS).
# Active and inactive are the calls of the source. How the source made its calls: active means hit-call score of the fitted dose curve at least 0.9, where 1 is the maximum; inactive means score below 0.9.
# Read-out: Monocyte Chemoattractant Protein-1 (MCP1), CCL2 (gene 6347)
# Assay: BSK_SAg_MCP1: BioMAP Diversity Plus: SAg Assay for Monocyte Chemoattractant Protein-1 (MCP1) Biomarker Activity (AID 2283090)
# Conditions: primary human HUVEC with PBMC; actives raise or lower the signal
# Experimental: BSK_SAg is a cell-based, multiplexed-readout assay that uses umbilical vein endothelium and peripheral blood mononuclear cells, a human vascular primary cell co-culture, with measurements taken at 24 hours after chemical dosing in a 96-well plate.BSK_SAg_MCP1 is an assay component measured in the BSK_SAg assay. It measures MCP-1 antibody related to regulation of gene expression using ELISA technology.Data from the assay component BSK_SAg_MCP1 was analyzed into 1 assay endpoint. This assay endpoint, BSK_SAg_MCP1, was analyzed with bidirectional fitting relative to DMSO as the negative control and baseline of activity. Using a type of binding reporter, gain or loss-of-signal activity can be used to understand changes in the signaling as they relate to the gene CCL2. Furthermore, this assay endpoint can be referred to as a primary readout, because this assay has produced multiple assay endpoints where this one serves a signaling function. To generalize the intended target to other relatable targets, this assay endpoint is annotated to the cytokine intended target family, where the subfamily is chemotactic factor.
# The levels of cell surface (or secreted, indicated by the prefix "s") biomarker endpoints were measured by ELISA. Overt cytotoxicity to cells in confluent adherent cultures (all systems other than the BT system) was assessed by measuring total protein levels using sulforhodamine B (SRB) staining in parallel cultures at the time of biomarker measurements, indicated as SRB endpoints. For proliferation assays for adherent cell types, individual cell types are cultured at sub-confluence and relative cell numbers quantified by SRB staining at time points optimized for each system (48 h: 3C and CASM3C systems; 72 h: BT and HDF3CGF systems; 96 h: SAg system). SRB was performed by staining cells with 0.1% SRB after fixation with 10% TCA and reading wells at 560 nm.Viability and proliferation of PBMC (T cells) was quantified by Alamar Blue reduction for the SAg and BT systems. For PBMC viability (referred to as PBMC Cytotoxicity within the assay endpoint names), cells were plated (75,000/well in a 96-well plate) and then chemical samples added for 1 h before addition of activators, SEB and TSST-1 (20 ng/mL final concentration each). Cells were incubated for 90 h. Then, Alamar Blue (20 uL/well) (Invitrogen, Cat DAL1100) was added for 6 h, and the plates were read with a fluorescence microplate reader at 546/580 nm (excitation/emission). For PBMC proliferation, cells were plated and activated as above but incubated for only 16 h prior to addition of Alamar Blue. Plates were read after 6 h.
SMILES,AC50,outcome
CC(C)(C)C(O)/C(=C\c1ccc(Cl)cc1Cl)n1cncn1 (stereo not given),31.8 µM (active),–
N#Cc1c(Cl)c(Cl)c(Cl)c(C#N)c1Cl,1.68 µM (active),–
O=[N+]([O-])/N=C1\NCCN1Cc1ccc(Cl)nc1,–,inactive
O=C1c2ccccc2C(=O)N1SC(Cl)(Cl)Cl,–,inactive
Clc1ccccc1-c1nnc(-c2ccccc2Cl)nn1,–,inactive
CC(C)N(C(=O)COc1nnc(C(F)(F)F)s1)c1ccc(F)cc1,–,inactive
COc1nn(CSP(=S)(OC)OC)c(=O)s1,–,inactive
CNC(=O)Oc1ccccc1OC(C)C,–,inactive
CC[C@H](C)[C@H]1O[C@]2(C=C[C@@H]1C)C[C@@H]1C[C@@H](C/C=C(\C)[C@@H](O[C@H]3C[C@H](OC)[C@@H](O[C@H]4C[C@H](OC)[C@@H](O)[C@H](C)O4)[C@H](C)O3)[C@@H](C)/C=C/C=C3\CO[C@@H]4[C@H](O)C(C)=C[C@@H](C(=O)O1)[C@]34O)O2 (tested in a mixture with another compound),5.58 µM (active),–
O=C(NC(=O)c1c(F)cccc1F)Nc1ccc(OC(F)(F)C(F)OC(F)(F)F)c(Cl)c1 (stereo not given),32.2 µM (active),–
Cc1[nH]c(=O)n(C(C)(C)C)c(=O)c1Cl,5.42 µM (active),–
ClC1C(Cl)C(Cl)C(Cl)C(Cl)C1Cl (stereo not given),–,inactive
CCN(CC)C(=O)SCc1ccc(Cl)cc1,–,inactive
N#CN,–,inactive
CC1(C)C(C=C(Cl)Cl)C1C(=O)OC(C#N)c1ccc(F)c(Oc2ccccc2)c1 (stereo not given),7.41 µM (active),–
COC(=O)c1ccccc1S(=O)(=O)NC(=O)Nc1nc(C)nc(OC)n1,–,inactive
CN1CSC(=S)N(C)C1,15 µM (active),–
O=S(=O)(O)C(F)(F)C(F)(F)C(F)(F)C(F)(F)C(F)(F)C(F)(F)C(F)(F)C(F)(F)F,–,inactive
CNC(=O)CSP(=S)(OC)OC,–,inactive
CCC(C)(C)C(=O)OC1=C(c2ccc(Cl)cc2Cl)C(=O)OC12CCCCC2,16.7 µM (active),–

SMILES,AC50,outcome
COC(=O)c1ccccc1S(=O)(=O)NC(=O)N(C)c1nc(C)nc(OC)n1,–,inactive
O=[N+]([O-])c1c(Cl)c(Cl)c(Cl)c(Cl)c1Cl,–,inactive
CCS(=O)(=O)c1cccnc1S(=O)(=O)NC(=O)Nc1nc(OC)cc(OC)n1,–,inactive
CNC(=O)Oc1cccc(N=CN(C)C)c1,–,inactive
CCC(C)Nc1c([N+](=O)[O-])cc(C(C)(C)C)cc1[N+](=O)[O-] (stereo not given),–,inactive
CC1(c2ccc(Oc3ccccc3)cc2)OC(=O)N(Nc2ccccc2)C1=O (stereo not given),19.8 µM (active),–
OCCOc1ccccc1,–,inactive
O=S1OCC2C(CO1)C1(Cl)C(Cl)=C(Cl)C2(Cl)C1(Cl)Cl (stereo not given),35.5 µM (active),–
C#CCN1C(=O)COc2cc(F)c(N3C(=O)C4=C(CCCC4)C3=O)cc21,–,inactive
COP(=O)(OC)OC=C(Cl)Cl,17.5 µM (active),–
O=C(O)CCCOc1ccc(Cl)cc1Cl,–,inactive
CCOCN(C(=O)CCl)c1c(C)cccc1CC,36 µM (active),–
C[C@H]1[C@H](c2ccc(Cl)cc2)SC(=O)N1C(=O)NC1CCCCC1,27 µM (active),–
[2H]C1([2H])[n+]2ccccc2-c2cccc[n+]2C1([2H])[2H],–,inactive
CCCN(CCOc1c(Cl)cc(Cl)cc1Cl)C(=O)n1ccnc1,29.6 µM (active),–
CCc1ccc(C(=O)NN(C(=O)c2cc(C)cc(C)c2)C(C)(C)C)cc1,–,inactive
O=C(Nc1ccccc1)Nc1cnns1,–,inactive
Oc1ccc(Cl)cc1Cc1ccccc1,34.9 µM (active) [middle of 7 runs],–
CC(C)(C)C(O)C(Oc1ccc(Cl)cc1)n1cncn1 (stereo not given),–,inactive
COc1cc(OC)nc(NC(=O)NS(=O)(=O)c2cc(NC=O)ccc2C(=O)N(C)C)n1,–,inactive
